# Hits are enriched below; roughly 19% of the tested compounds scored in any of these assays.
# MCF10A rereplic = DNA re-replication induction in MCF 10a cells; MCF 10A DNA re-replication, Hoechst nuclear intensity, 48 h; Potency, µM (top dose mostly 46.1 µM), for the others: at the highest dose activity, positive = re-replication, usual class: activators; 350,000 compounds, 2.9% hits; AID 624296; further: potency means the concentration at half of the fitted maximal effect; % of control where 0% means no effect; nearly all actives have a fitted effect of over 50% in size
# DT40 TDP1 no CPT = qHTS for Inhibitors of human tyrosyl-DNA phosphodiesterase 1 (TDP1): qHTS in cells in absence of CPT | Potency, µM (top dose mostly 46.2 µM), for inactives: at the highest dose activity change, negative = growth inhibition, hits mostly inhibitors | DT40 Tdp1-/- hTDP1 cells, no CPT, ATP luminescence, 48 h | 420,000 compounds, 15% hits; further: potency means the concentration at half of the fitted maximal effect; on the % scale 0 is the no-effect control and ±100 the full control effect; nearly all actives have a fitted effect of over 55% in size
#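 Readout: luminescence from CellTiter-Glo after 30 min in the dark at RT. Cells: DT40 Tdp1-/- with stable hTDP1, 400/well. Exposure: compounds alone, ≥48 hr, 37 °C.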
# DT40 TDP1 CPT = DT40-hTDP1 cell growth loss with CPT. chicken DT40 Tdp1-/-;hTDP1 cells + 20 nM CPT, ATP luminescence, 48 h. Potency, µM (series often up to 46.2 µM), without a hit: at the top dose activity change, negative = growth inhibition, most hits filed as inhibitors. 420,000 compounds, 12% hits; further: potency means the concentration at half of the fitted maximal effect; on the % scale 0 is the no-effect control and ±100 the full control effect; nearly all actives have a fitted effect of over 55% in size
#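 Chicken DT40 Tdp1-/- cells stably complemented with human TDP1 were seeded at 400 cells/well in medium containing 20 nM camptothecin, exposed to pin-transferred compounds, and grown at 37 °C for at least 48 hr. Viability was read as ATP luminescence.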
# Chronic BCR inh = chronic active BCR signaling inhibition | Potency, µM (series often up to 46.1 µM), inactives show top-dose activity change, negative = inhibition, hits mostly inhibitors | ABC-DLBCL IkBa-CBG/CBR reporter, luminescence ratio, 4 h | 340,000 compounds, 0.05% hits | AID 493014; active means well fitted inhibition curve with a large enough effect in the signal ratio, with a control signal flat, not every such curve was filed as active; inconclusive means small, poorly fitted or top-dose-only effect, or effect the other way, or a change in a side signal; the % refers to the signal ratio;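 further: potency means the concentration at half of the fitted maximal effect; plate controls were basal doxycycline-induced cells for no effect and cells given 10 µM MG132 for full effect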
#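 TMD8 human ABC-DLBCL cells with doxycycline-inducible IκBα–green luciferase fusion and unfused red luciferase, in 0.5% FBS medium; compounds up to 46 uM, 4 h at 37C. Green/red luminescence ratio, filter-overlap corrected, fitted to concentration-response curves.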
# SW480 rerep = induces DNA re-replication in SW480 colon adenocarcinoma cells. SW480 DNA re-replication, Hoechst DNA content imaging, 48 h. Potency, µM (highest dose often 46.1 µM), inactives show at the highest dose re-replication activation, usual class: activators. 340,000 compounds, 1.8% hits. AID 624297; further: potency means the concentration at half of the fitted maximal effect; % of control where 0% means no effect; nearly all actives have a fitted effect of over 55% in size
#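 SW480 cells exposed to compounds for 48 hr at 37 C, 5% CO2, then Hoechst-stained 40 min. Nuclear DNA content imaged by fluorescence scanning (405 nm excitation, 500-530 nm emission); re-replication scored as increased high-intensity nuclei.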
# IL1B secr inh = blocks inflammasome-driven IL-1 beta release; THP-1 LPS/ATP IL-1B secretion, AlphaLISA, 16 h; stronger effect = lower value; 360,000 compounds, 4.7% hits; activity change, % at 57.5 µM; in the data active means activity change below about -50%; inconclusive means mostly about -30% to -49%; further: on the % scale 0 is the no-effect control and ±100 the full control effect
#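 Secreted IL-1B measured by AlphaLISA bead assay after 16 h compound exposure of THP-1 cells; compounds (final up to 57.5 uM) added 1 h before LPS (250 ng/mL) and ATP (1.25 mM) stimulation; lower signal means less secretion.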
# Numbers without * were called inactive; i = inactive; ? = inconclusive; nt = no result shown; ! = not confirmed by another sample; [ ] = another dose, or the depositor's remark. Unless noted, the call rests on the fitted dose curve; in most records, active means well fitted curve in the direction sought with a large enough effect; inconclusive means small, poorly fitted or top-dose-only effect, or another doubt; inactive means no such curve, though single readings can be large; an effect the other way counts as inactive or inconclusive.
SMILES,MCF10A rereplic,DT40 TDP1 no CPT,DT40 TDP1 CPT,Chronic BCR inh,SW480 rerep,IL1B secr inh
NC(=O)N1c2ccccc2C=Cc2ccccc21,?,?,?,-2.9%,-3.7%,31.3
COC(=O)c1ccc([N+](=O)[O-])cc1N1C(=O)C2C3CCC(C3)C2C1=O (stereo not drawn),-6.2%,-19.0%,-25.5%,6.8%,-12.6%,0.0
c1cc2c3c(cccc3c1)NC1(CCCCCC1)N2,-1.1%,11.6µM*,?,6.9%,-0.5%,-2.5
CCOCCc1nnc(NC(=O)C2CC(=O)N(CCc3ccc(F)cc3)C2)s1 (stereo not drawn),?,-3.0%,4.0%,6.3%,-25.3%,37.2
Cc1ccc(Cl)cc1N1CCN(C(=O)c2noc(C(C)C)c2[N+](=O)[O-])CC1,11.6%,?,23.1µM*,?,?,-80.9*
COc1ccc(CC(=O)Oc2ccc(Cl)cc2Br)cc1S(=O)(=O)N1CCOCC1,-0.1%,-19.4%,-2.8%,1.9%,-9.2%,-0.5
COc1ccccc1C(=O)NC(=O)COC(=O)CNC(=O)c1ccccc1F,3.8%,2.7%,-2.3%,1.5%,-6.3%,-10.1
O=C(Cc1ccc(-c2ccccc2)cc1)NCCS(=O)(=O)N1CCN(c2ccccc2F)CC1,nt,14.6µM*,10.3µM*,nt,nt,nt
NC(=S)N=Nc1c(O)n(CCCl)c2ccc(Br)cc12,?,23.1µM*,16.4µM*,?,-5.6%,-101.3*
CCCN(C(=O)c1cn(-c2ccccc2)nc1-c1ccc(OC)cc1)C1CCS(=O)(=O)C1 (stereo not drawn),1.0%,-2.8%,-1.6%,1.6%,-6.6%,-22.3
Cc1ccc(-c2c[n+](CC(=O)c3cccs3)c3n2CCC3)cc1,8.5%,3.26µM*,3.66µM*,5.1%,4.7%,?
Cc1ccc(NC(=S)/N=C(\N)Nc2nc(C)c3cc(C)c(C)cc3n2)cc1C,25.7%,?,?,0.3%,?,-13.9
COCCNC(=O)C1(C)CCCN(C(=O)CCc2ccccc2)C1 (stereo not drawn),nt,-5.4%,-17.6%,nt,nt,-5.9
CCn1c(SCC(=O)N/N=C/C=C/c2ccco2)nnc1-c1ccc(OC)cc1,0.7%,?,?,-0.8%,-7.6%,-7.9
Cc1ccc(C)c(N2CCN(C(=O)c3cc(S(=O)(=O)N4CCCCC4)cn3C)CC2)c1,nt,18.4µM*,20.6µM*,nt,nt,nt
CN(C)c1ccc(/C=C/C(=O)c2ccc(O)cc2)cc1,?,10.3µM*,?,nt,18.4µM*,-105.6*
CCOCCCn1c(=N)c(C(=O)NC2CCCCC2)cc2c(=O)n3ccccc3nc21,nt,?,-5.2%,nt,nt,nt
COc1ccc(C(=O)C[n+]2cc(-c3ccc(OC)cc3)n3c2CCCC3)cc1,6.6%,6.51µM*,9.2µM*,?,?,-11.8
CC(Sc1nc(NCc2ccccc2)nc(N2CCOCC2)n1)C(=O)Nc1ccccc1 (stereo not drawn),2.6%,20.6µM*,?,-3.0%,1.5%,20.8
COc1ccc(OC)c(NC(=O)CCC(=O)Nc2nnc(C(C)C)s2)c1,1.9%,-6.7%,-5.2%,-1.3%,1.3%,16.4
Nc1n[nH]c2cc(=O)n(-c3cccc(C(F)(F)F)c3)nc12,-2.4%,-15.2%,-17.7%,11.8%,7.31µM*,?
COc1ccc(C(C)(NC(C)=O)c2nc(-c3cccc(NC(C)=O)c3)cs2)cc1 (stereo not drawn),nt,?,?,nt,nt,20.4
Cc1cc(C)c(C)c(S(=O)(=O)N2CCC(C(=O)NNC(=O)c3ccccc3O)CC2)c1C,?,16.4µM*,?,-0.9%,?,30.9
CCOc1ccccc1N1CCN(C(=O)c2ccc3[nH]c4c(c3c2)CCCC4)CC1,?,?,20.6µM*,?,1.3%,?
COc1ccc(C(=O)Oc2c(Sc3ccc(C)cc3)c(C)nn2C(C)(C)C)cc1OC,nt,20.6µM*,?,nt,nt,nt
SMILES,MCF10A rereplic,DT40 TDP1 no CPT,DT40 TDP1 CPT,Chronic BCR inh,SW480 rerep,IL1B secr inh
COc1ccccc1NC(=O)COC(=O)c1c(C)nn(-c2ccccc2)c1C,4.7%,18.4µM*,18.4µM*,-7.4%,-13.8%,?
Cc1ccc(C)c(N2CCN(C(=O)c3nn(C)c4c3CS(=O)(=O)c3ccccc3-4)CC2)c1,17.4%,23.1µM*,23.1µM*,-20.3%,-2.1%,?
Cc1ccc(NC(c2ccc(Cl)cc2)c2nnc(-c3cccc(F)c3)o2)cc1C (stereo not drawn),nt,?,-6.0%,nt,nt,nt
CCOC(=O)Nc1ccc(/C=C/c2ccnc3ccccc23)cc1,nt,12.6µM*,?,nt,nt,nt
CCCSc1ccc([C@@H]2[C@@H]3C(=O)N(C)C(=O)[C@@H]3[C@]3(C(=O)OC)CCCN23)cc1OC,-3.3%,?,18.4µM*,?,-2.7%,10.4
CN(C)C(=O)Cn1c(SCC(=O)NC2CCCCC2)nc2ccccc21,-3.1%,-8.6%,-22.9%,-8.2%,-5.8%,10.9
O=C(NCc1nc2ccccc2[nH]1)C1=C[C@H](C2CCCCC2)C[C@H](OCc2ccc(CO)cc2)O1,?,16.4µM*,11.6µM*,3.8%,?,-12.8
C=C(C)COc1ccc(-c2n[nH]c(C)c2-c2ccc(OC)c(OC)c2)c(O)c1,?,2.59µM*,3.66µM*,?,25.2%,4.2
Clc1ccc(CON/C=N/c2ncnc3sccc23)cc1,?,11.6µM*,11.6µM*,?,-4.0%,-14.7
CCn1c(=N)c(C(=O)NC2CCCC2)cc2c(=O)n3ccccc3nc21,nt,2.7%,0.8%,nt,nt,nt
O=C(CSc1ccc(-c2ccccn2)nn1)Nc1ccc(F)c(F)c1,?,20.6µM*,20.6µM*,4.8%,-4.0%,i
O=C(NCc1nc2ccccc2[nH]1)C1=C[C@H](C2CCCCC2)C[C@H](OCCCCO)O1,-8.9%,16.4µM*,23.1µM*,nt,-2.4%,6.0
Cc1cccc(Nc2nnc(-n3nc(C)cc3C)c3ccccc23)c1,nt,-3.1%,-23.3%,nt,nt,nt
CCOc1ccc(C(C)(C)C)cc1S(=O)(=O)n1nc(C)cc1C,-13.5%,11.2µM*,?,19.5%,0.4%[9.22 µM],-1.2
CCOc1cc(/C=N/Nc2nn3cnnc3c3ccccc23)ccc1O,-11.4%,?,?,?,-2.5%,24.4
COc1ccc(CSc2nnc(C)n2N)cc1,-1.1%,5.3%,-6.5%,-0.9%,-5.8%,19.8

# Source: PubChem (National Center for Advancing Translational Sciences (NCATS))
